# Test results published in paper PMC4336329 (PLoS ONE, 2015).
# Out of some 310,000 compounds screened, about 14,000 (4.5%) showed an effect of 50% or more. Effects have a minus sign here. The sample holds strong results, similar compounds and a random draw of the others, so the mix is not that of the screen.
# Biological target: human ether-à-go-go-related gene (hERG) potassium channel (human, UniProt Q12809)
# Test: primary screen, population patch clamp on CHO cells stably expressing hERG; higher = less effect of the substance
# 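Further: peak tail current of the secondary pulse compared with the same well before compound.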
# Chain of human ether-à-go-go-related gene (hERG) potassium channel (Q12809 whole entry, looked up): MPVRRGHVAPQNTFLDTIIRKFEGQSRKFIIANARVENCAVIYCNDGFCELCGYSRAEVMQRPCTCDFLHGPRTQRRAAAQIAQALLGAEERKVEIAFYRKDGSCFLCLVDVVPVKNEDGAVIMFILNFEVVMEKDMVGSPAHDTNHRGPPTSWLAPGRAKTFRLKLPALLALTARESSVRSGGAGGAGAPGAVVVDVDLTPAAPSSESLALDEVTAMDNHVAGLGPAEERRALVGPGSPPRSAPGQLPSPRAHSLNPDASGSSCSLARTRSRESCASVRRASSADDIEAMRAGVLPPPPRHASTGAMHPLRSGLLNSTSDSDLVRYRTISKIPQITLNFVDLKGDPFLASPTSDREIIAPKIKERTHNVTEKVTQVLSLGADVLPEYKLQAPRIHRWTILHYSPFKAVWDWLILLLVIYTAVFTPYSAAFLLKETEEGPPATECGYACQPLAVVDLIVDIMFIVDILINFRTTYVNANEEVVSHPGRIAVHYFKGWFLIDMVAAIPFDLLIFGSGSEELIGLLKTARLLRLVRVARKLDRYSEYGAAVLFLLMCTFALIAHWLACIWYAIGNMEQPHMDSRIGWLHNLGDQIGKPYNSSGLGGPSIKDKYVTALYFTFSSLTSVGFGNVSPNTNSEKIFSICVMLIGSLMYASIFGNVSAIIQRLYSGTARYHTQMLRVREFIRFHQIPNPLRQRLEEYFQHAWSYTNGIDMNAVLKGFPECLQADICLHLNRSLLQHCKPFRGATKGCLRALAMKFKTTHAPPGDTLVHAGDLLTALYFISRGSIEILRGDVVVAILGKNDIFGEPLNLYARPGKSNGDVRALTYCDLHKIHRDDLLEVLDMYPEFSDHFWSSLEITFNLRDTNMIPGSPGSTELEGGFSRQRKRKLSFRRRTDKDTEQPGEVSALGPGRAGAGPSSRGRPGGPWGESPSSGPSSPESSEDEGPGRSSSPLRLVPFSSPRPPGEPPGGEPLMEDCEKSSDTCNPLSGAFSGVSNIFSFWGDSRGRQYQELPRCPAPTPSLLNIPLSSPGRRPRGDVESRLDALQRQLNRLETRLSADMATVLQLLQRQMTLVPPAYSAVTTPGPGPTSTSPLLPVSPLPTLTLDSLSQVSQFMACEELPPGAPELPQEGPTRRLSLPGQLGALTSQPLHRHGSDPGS
row,Structure (SMILES),"hERG current change (%, negative = inhibition) at 10uM"
1,COc1ccccc1N1CCN(C(=O)c2cc(-c3ccc(F)cc3)on2)CC1,19.1%
2,COc1ccc(CCN(C)C2CCCN(C(=O)CCC(F)(F)F)C2)cc1OC (stereo not shown),-52%
3,CC1CN(c2ccc([N+](=O)[O-])cn2)CC(C)O1 (stereo not shown),-19.7%
4,CCN(CC)CCNC(=O)C(C)c1nn(C)c(=O)c2ccccc12 (stereo not shown),8.67%
5,Cc1cc(OCC(=O)N2CCC(C(=O)O)(c3ccccc3)CC2)c2c(C)cc(=O)oc2c1,11.6%
6,O=C(OCC(=O)c1cccs1)C1=COCCO1,19.7%
7,COc1ccc(N/C=C/C(=O)c2cc(OC)c(OC)c(OC)c2)cc1,-8.76%
8,CC(SCc1ccccc1)C(=O)NC1CCCC1 (stereo not shown),3.27%
9,C=CCNC(=O)/C(=C/c1ccccc1OCC)NC(=O)c1ccccc1,2.63%
10,COc1ccc(CCNC(=S)N2CCN(S(=O)(=O)c3ccccc3F)CC2)cc1,-3.68%
11,O=S(=O)(O/N=C1\CCCc2ccccc21)c1ccccc1,7.59%
12,O=C(Nc1nc2ccccc2n1CCN1CCCCC1)c1ccc(Cl)cc1,-13.2%
13,CN(C(=O)Cc1c(C(=O)O)n(C)c2ccccc12)c1ccc(F)cc1,19.8%
14,COc1ccc(NS(=O)(=O)c2cc3c(cc2C)N(C)CCO3)c(OC)c1,1.28%
15,CC(C)c1nnc(NC(=O)c2cc3ccccc3o2)s1,11.1%
16,O=C(NCCc1ccc(Cl)cc1)C1=CC=CN2CCS(=O)(=O)N=C12,-9.31%
17,CC(C)OC(=O)c1cc(NC(=O)C2C3C=CC(O3)C2C(=O)O)cc(C(=O)OC(C)C)c1 (stereo not shown),-1.28%
18,CC(=O)N1N=C(c2cccc(NS(C)(=O)=O)c2)CC1c1ccc2c(c1)OCO2 (stereo not shown),-59.2%
19,COc1ccc(CCNC(=O)CCC(=O)N2CCN(S(=O)(=O)c3ccccc3)CC2)cc1OC,4.4%
20,COc1ccc(-n2c(-c3ccc(Br)cc3)c[n+]3c2CCC3)cc1.[Br-],-56%
21,Cl.NC1=NC(c2cccc(Cl)c2)N(CCc2ccc(F)cc2)C(N)=N1 (stereo not shown),15.6%
22,COc1ccc(OC)c(CCNC(=O)Cn2nc(C)c3c(C)n(-c4ccc(C)cc4)nc3c2=O)c1,-59%

row,Structure (SMILES),"hERG current change (%, negative = inhibition) at 10uM"
1,CCOC(=O)c1c(NC(=O)COc2ccccc2OCC)sc2c1CC(C)(C)NC2(C)C,13.3%
2,Cc1cc(C(F)(F)F)nc(CCNCc2c(C(=O)N3CCCC3)nc3ccccn23)n1,-14.4%
3,O=C(CSc1n[nH]c(=O)n1C1CC1)c1c[nH]c2ccccc12,9.29%
4,O=[N+]([O-])c1ccccc1S(=O)(=O)NCCSc1ccccc1,4.87%
5,COc1ccc(OCCn2c(C)c(/C=N/n3cnnc3)c3ccccc32)cc1,-0.339%
6,CC(=O)Nc1ccc(NC(=O)CSc2nnc(-c3ccco3)o2)cc1,7.81%
7,COc1ccccc1CNC(=O)Cn1cc([N+](=O)[O-])ccc1=O,15.2%
8,CCN(CC)c1ccc(/C=N/NC(=O)Cc2cccs2)cc1,-16.6%
9,Cc1cc2cc(C(c3nnnn3C3CCCC3)N(Cc3cccnc3)Cc3ccco3)c(=O)[nH]c2cc1C (stereo not shown),-24.3%
10,Cc1ccccc1C1c2[nH]c3ccccc3c2CCN1Cc1cccn1-c1ncccn1 (stereo not shown),-46.3%
11,Cc1cc(C)cc(N(CC(=O)Nc2ccc(C)cc2Cl)S(=O)(=O)c2c(C)[nH]c(=O)[nH]c2=O)c1,-7.63%
12,COc1cc(/C=C/c2nc(N)nc(-c3ccccc3O)n2)cc(OC)c1OC,-3.86%
13,Cc1nnc(NC(=O)c2cccc(F)c2)s1,4.08%
14,CSc1nc2ccccc2cc1/C=C(\C#N)c1cccc(Cl)c1,8.2%
15,C=CCn1c(SCC(=O)Nc2sccc2C(N)=O)nc2sc(CC)cc2c1=O,-1.95%
16,Cc1ccc(-c2ccc(=O)n(CCC(=O)N3CCC4(CC3)OCCO4)n2)cc1,-64.5%
17,Cc1c(C(=O)O)cccc1-c1ccc(/C=N/Nc2ccc(Br)cc2)o1,30.2%
18,COc1ccc(N=Cc2c(O)n(-c3ccc(OC)cc3)c(=O)c3ccccc23)cc1,15.2%
19,CCC(C)(C)n1nnnc1C(c1ccc2ncccc2c1)N1CCN(Cc2ccc3c(c2)OCO3)CC1 (stereo not shown),-69.7%
20,CNC(=O)CN1C(=O)c2cccc3cccc1c23,10.3%
21,CC(=O)c1cccc(NS(=O)(=O)c2ccc3c(c2)oc(=O)n3C)c1,-6.14%
22,O=C(c1cccc(F)c1)N1CCCN(C(=O)c2cccc(F)c2)CC1,-6.95%

row,Structure (SMILES),"hERG current change (%, negative = inhibition) at 10uM"
1,COc1ccc([N+](=O)[O-])cc1CSc1ccccn1,1.85%
2,COc1ccc(-c2ccc(CNCc3ccccn3)o2)cc1Cl.Cl,-7.77%
3,c1cncc(CNc2nc(-c3cccnc3)nc3ccccc23)c1,-25.3%
4,CN(C)CCSc1nc(-c2ccccc2)nc2c1COC(C)(C)C2,-69.1%
5,CC(Oc1coc(CN2CCN(C(=O)c3ccco3)CC2)cc1=O)c1ccccc1 (stereo not shown),11.5%
6,Cc1cccc(CNc2ncc(-c3cccc([N+](=O)[O-])c3)n2C)c1.O=C(O)C(=O)O,-71.1%
7,Cc1ccc(CN2CCN(CCCn3cccn3)CC2CCO)cc1 (stereo not shown),-66.9%
8,Cc1ccc(C(=O)Nc2cccc(S(=O)(=O)N3CCOCC3)c2)cc1[N+](=O)[O-],24.5%
9,Cc1nc(C)c(-c2ccc(SCc3ccc(Cl)cc3)nn2)s1,-14.7%
10,CC(C)c1ncc(S(=O)(=O)c2ccc(C(F)(F)F)cn2)c(N)n1,11.6%
11,COc1ccc2nc(NC(=O)C(NS(=O)(=O)c3cccc4nsnc34)C(C)C)sc2c1 (stereo not shown),10.4%
12,CCN1CCc2c(sc(NC(=S)NC(=O)c3ccco3)c2C(N)=O)C1,2.95%
13,O=C(c1ccco1)N1CCN(c2ccc([N+](=O)[O-])cn2)CC1,-57.7%
14,Nc1c(/C=C2\C=Nc3ccccc32)c(=O)nc2sc(CC(=O)N3CCOCC3)nn12,17.2%
15,Cc1ccccc1C(=O)Nc1ccnn1C1CCN(Cc2cnn(C)c2)CC1,-26.5%
16,CC1(C)CC(=O)c2cnc(NC(=O)C3CCCC3)nc2C1,-12.6%
17,COC(=O)c1ccc(C(=O)OC)c(NC(=S)N2CCN(c3ccccc3)CC2)c1,-19.1%
18,CCN1CCN(c2c(Cl)cccc2NC(=O)c2ccc3c(c2)OCCO3)CC1,-38.4%
19,C=CCN1C(=O)NC(=O)/C(=C/c2cc3c4c(c2)CCCN4CCC3)C1=O,-10.2%
20,O=C(c1ccco1)N1CCN(Cc2cc(=O)c(OCc3ccccc3F)co2)CC1,-30.4%
21,O=C(C1CCN(S(=O)(=O)c2ccccc2)CC1)N1CCC1,12.3%
22,CCCCNCc1nc2ccccc2c(=O)[nH]1.Cl,5.81%

row,Structure (SMILES),"hERG current change (%, negative = inhibition) at 10uM"
1,[Br-].c1ccc(-c2cn(-c3ccccc3)c3[n+]2CCS3)cc1,-5.74%
2,COc1ccccc1NS(=O)(=O)c1cc(C(=O)NCC2CCCO2)ccc1C (stereo not shown),-36.8%
3,COCCNC(=O)C1CCN(C(=O)C2CC(=O)N(c3ccc(C)cc3)C2)CC1 (stereo not shown),7.39%
4,O=C(COC(=O)C1CCN(S(=O)(=O)c2cc([N+](=O)[O-])ccc2Cl)CC1)Nc1ncc(Cl)cc1Cl,-57.6%
5,Cc1ccc(C)c(OCC(O)CN2CCc3ccccc3C2)c1C.Cl (stereo not shown),-65.3%
6,O=C(NNC(=O)C1CCN(C(=O)Nc2ccccc2)CC1)c1ccc([N+](=O)[O-])cc1,2.62%
7,CN(Cc1ccccc1)C(=O)c1nc2ccccn2c1CNCCn1cccn1,-32.3%
8,Cc1cc2oc(=O)cc(CN3CCC(C)CC3)c2c(C)c1Cl,-2.84%
9,Cc1cccc(NC(=O)c2ccc(S(=O)(=O)N3CCCCCC3)cc2)n1,-4.07%
10,CC(=O)c1cnc(N(C)C)s1,10%
11,CCCNC(=O)NC(=O)CSc1nnc(-c2ccncc2)n1CC,11.6%
12,C=C1C[C@H]2[C@@H]3C=C(C)C4=CC(=O)CC[C@]4(C)[C@H]3CC[C@]2(C)[C@@]1(OC(C)=O)C(C)=O,-21.2%
13,O=C(c1ccccc1)n1ccn(-c2ccccc2)c1=S,-14.9%
14,COC(=O)c1sccc1NC(=S)N1C(C)CCCC1C (stereo not shown),-7.4%
15,O=C(Nc1cccc(-c2nc3ncccc3o2)c1)c1ccccc1,-9.36%
16,Cc1cc(C)c(NC(=S)N(CCN2CCCCC2)Cc2ccco2)c(C)c1,-37.9%
17,CSc1sc(-c2n[nH]c(=S)n2C)c2c1C=CCC2,-56.8%
18,OCCOCCn1c(C(CO)Nc2nc(-c3ccccc3Br)cs2)nc2ccccc21 (stereo not shown),-72%
19,Nc1cc(-c2ccccc2)nn1Cc1ccc(Cl)cc1,-19%
20,CN1CCN(c2nc(Nc3cccc(C(F)(F)F)c3)nc(N3CCOCC3)n2)CC1,-60%
21,Fc1ccc(-c2nn(-c3ccccc3)cc2CNCc2ccccc2)cc1,1.75%
22,CC1CCCC(C)N1C(=O)CSc1nc2c(c(=O)n(C)c(=O)n2C)n1C (stereo not shown),5.34%
